# Inconclusive results are not listed. Entries that show only a call come without a potency. Activity calls are given as the source filed them. Unless noted, the call rests on the fitted dose curve; in most records, active means well fitted curve in the direction sought with a large enough effect; inconclusive means small, poorly fitted or top-dose-only effect, or another doubt; inactive means no such curve, though single readings can be large; an effect the other way counts as inactive or inconclusive.
# Assays:
# [1] = target: Luciferin 4-monooxygenase (Photinus pyralis) (UniProt P08659); assay: Biochemical firefly luciferase enzyme assay for NPC (AID 624030);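 further: purified P. pyralis luciferase at 10 nM with luciferin and ATP substrate; nearly all actives have a fitted effect of over 70% in size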
# Sequence of Luciferin 4-monooxygenase (Photinus pyralis) (P08659 whole entry, looked up): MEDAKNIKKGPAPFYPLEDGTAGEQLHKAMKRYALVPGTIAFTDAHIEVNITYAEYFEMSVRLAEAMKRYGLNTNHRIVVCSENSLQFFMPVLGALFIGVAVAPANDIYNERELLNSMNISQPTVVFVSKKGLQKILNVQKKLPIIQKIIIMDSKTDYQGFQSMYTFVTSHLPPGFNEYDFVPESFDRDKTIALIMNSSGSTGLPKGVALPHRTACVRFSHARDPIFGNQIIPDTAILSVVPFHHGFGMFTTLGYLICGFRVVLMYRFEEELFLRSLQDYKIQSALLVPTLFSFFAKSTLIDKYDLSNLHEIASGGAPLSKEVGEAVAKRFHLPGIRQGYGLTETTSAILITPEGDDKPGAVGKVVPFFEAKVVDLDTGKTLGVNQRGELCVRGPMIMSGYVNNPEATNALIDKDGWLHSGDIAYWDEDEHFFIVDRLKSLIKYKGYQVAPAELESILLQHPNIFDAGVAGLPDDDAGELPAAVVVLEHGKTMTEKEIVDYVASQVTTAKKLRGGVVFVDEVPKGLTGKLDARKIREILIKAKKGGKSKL
# How it was run: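 Purified P. pyralis luciferase at 10 nM in 50 mM Tris Acetate (final), luminescence read within 5 minutes of enzyme addition to compounds. Activity normalised to PTC124 versus DMSO; concentration-response curves classed by r2, magnitude and activity.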
# [2] = P-glycoprotein substrates identified in KB-8-5-11 adenocarcinoma cell line, qHTS therapeutic library screen (AID 1346987); further: nearly all actives have a fitted effect of over 65% in size; further: potency means the concentration at half of the fitted maximal effect
# How it was run: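 KB-8-5-11, a colchicine-selected P-gp-overexpressing KB-3-1 subline, was grown without colchicine for the assay. Cells were seeded at 500 cells/well, dosed in concentration-response and incubated 72 h at 37 degree C, 5% CO2. Viability was read by CellTiter-Glo luminescence.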
# [3] = Primary qHTS for Huh7 cytotoxicity: counterscreen for inhibitors of MERS-S pseudotyped particle cell entry (AID 1479147; calls by dose curve); conditions: outcome: dose series up to 57.1 µM unless noted
# [4] = Primary qHTS for inhibitors of MERS-S pseudo-typed particle cell entry (AID 1479149; calls by dose curve; further: nearly all actives have a fitted effect of over 60% in size)
# [5] = Primary qHTS for Vero E6 cytotoxicity: counterscreen for inhibitors of SARS-S pseudo-typed particle cell entry (AID 1479150; calls by dose curve); conditions: outcome: dose series up to 57.1 µM unless noted
# [6] = Cytotoxicity counterscreen for inhibitors of SARS-CoV-2 cell entry (AID 1645845; calls by dose curve; further: nearly all actives have a fitted effect of over 50% in size)
# How it was run: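 HEK293-ACE2 cells (Expi293F stably expressing human ACE2) seeded overnight, then compound for 1 h plus 48 h at 37C. Viability as ATP content by luminescence; normalized to wells with cells and media-only wells.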
# [7] = Primary qHTS to identify inhibitors of SARS-CoV-2 cell entry (AID 1645846; calls by dose curve; further: nearly all actives have a fitted effect of over 45% in size); conditions: activity change, negative = inhibition: at 57.1 µM (top of the series) unless noted
# How it was run: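 Using luciferase-reporting pseudoviruses carrying Wuhan-Hu-1 spike, the screen tracks entry into stably ACE2-expressing cells over 48 hr. Activity is expressed relative to spike particles versus particles lacking any fusion protein.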
# [8] = target: Glutathione peroxidase 1 (Homo sapiens) (UniProt P07203); assay: Primary qHTS Assay for Inhibitors of Recombinant Selenoprotein Glutathione Peroxidase 1 (GPX1) (AID 1845191); further: nearly all actives have a fitted effect of over 65% in size
# Sequence of Glutathione peroxidase 1 (Homo sapiens) (P07203 whole entry, looked up): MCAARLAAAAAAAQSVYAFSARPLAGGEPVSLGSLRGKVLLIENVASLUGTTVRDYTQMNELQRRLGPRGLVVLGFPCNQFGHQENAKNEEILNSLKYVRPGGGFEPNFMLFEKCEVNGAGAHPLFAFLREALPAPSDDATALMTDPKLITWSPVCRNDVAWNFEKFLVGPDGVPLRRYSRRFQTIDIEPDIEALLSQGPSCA
# How it was run: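 GR-coupled assay: compounds preincubated 30 min at room temperature with GPX1, then reaction started with CHP; final 10 nM GPX1, 1 mM GSH, 0.5 mM CHP, 0.5 mM NADPH, 100 nM GR, 0.01% BSA, pH 7.5 Tris buffer. NADPH fluorescence (340/450 nm) read at 0 and 15 min.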
# [9] = target: Phospholipid hydroperoxide glutathione peroxidase GPX4 (Homo sapiens) (UniProt P36969); assay: Primary qHTS Assay for Inhibitors of Recombinant Selenoprotein Glutathione Peroxidase 4 (GPX4) (AID 1845192); further: nearly all actives have a fitted effect of over 65% in size
# Sequence of Phospholipid hydroperoxide glutathione peroxidase GPX4 (Homo sapiens) (P36969 whole entry, looked up): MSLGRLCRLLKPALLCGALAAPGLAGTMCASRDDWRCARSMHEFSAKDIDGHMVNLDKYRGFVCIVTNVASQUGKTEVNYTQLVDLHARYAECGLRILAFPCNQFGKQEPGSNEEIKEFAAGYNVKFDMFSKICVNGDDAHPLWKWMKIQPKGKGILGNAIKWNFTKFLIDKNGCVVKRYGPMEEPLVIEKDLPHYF
# How it was run: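 GR-coupled assay: recombinant GPX4 preincubated 30 min with compound at room temperature; final 200 nM GPX4, 1 mM GSH, 0.5 mM cumene hydroperoxide, 0.5 mM NADPH, 100 nM GR, 0.01% BSA, pH 7.5 Tris. NADPH fluorescence (340/450 nm) read at 0 and 15 min.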
# astro = assay: Drug repurposing screens with cells derived from glioblastoma tumor samples (AID 1345199); conditions: viability, ATP luminescence, 48 h; series mostly up to 45.9 µM; further: nearly all actives have a fitted effect of over 40% in size
# How it was run: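 Four patient lines of CD133+ GBM neurospheres were screened at several concentrations; hits were retested in those lines plus three slower-growing GBM lines, using 48-hour treatment and ATP-based viability.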
# [10] = qHTS for Inhibitors of the Functional Ribonucleoprotein Complex (vRNP) of Lassa (LASV) Arenavirus: LASV Primary Screen - GLuc reporter signal (AID 1347082; calls by dose curve; tested in HEK293 reporter line; further: nearly all actives have a fitted effect of over 60% in size)
# [11] = P-glycoprotein substrates identified in KB-3-1 adenocarcinoma cell line, qHTS therapeutic library screen (AID 1346986);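 further: potency means the concentration at half of the fitted maximal effect; potency is for cytotoxicity meaning loss of cell viability; nearly all actives have a fitted effect of over 60% in size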
# How it was run: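 KB-3-1 parental and colchicine-selected P-gp-overexpressing KB-8-5-11 cells (colchicine omitted during assay), 500 cells/well, dosed in dose-response for 72 h at 37 °C; CellTiter-Glo luminescence. Cytotoxic: curve class -1.1 to -2.4, max response >50%, AC50 < 10 uM.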
# [12] = Primary qHTS for inhibitors of nuclear receptor binding SET domain protein 2 (NSD2) in an isogenic RCH-ACV NSD2 p.E1099K mutant (9B) (AID 1645876); further: potency means the concentration at half of the fitted maximal effect; nearly all actives have a fitted effect of over 70% in size
# [13] = Primary qHTS for inhibitors of nuclear receptor binding SET domain protein 2 (NSD2) in an RCH-ACV wild type WT cells (2C) (AID 1645877); further: potency means the concentration at half of the fitted maximal effect; nearly all actives have a fitted effect of over 70% in size
structure (smiles),measurement,setting,value
CNC(C)CC1CCCCC1 (configuration not stated),Potency,[1],inactive
same,Potency,[2],inactive
same,outcome,[3],inactive
same,Potency,[4],inactive
same,outcome,[5],inactive [at 85.7 µM]
same,Potency,[6],inactive
same,"activity change, negative = inhibition",[7],-28.6% [at 85.7 µM]
same,Potency,[8],inactive
same,Potency,[9],inactive
same,Potency,astro,inactive
C=CCC1([C@@H](C)CCC)C(=O)NC(=O)NC1=O,Potency,[1],inactive
same,Potency,[2],inactive
same,Potency,astro,inactive
CC1=CC(C)CC(C)OC(=O)CC(c2ccc(O)cc2)NC(=O)C(Cc2c(Br)[nH]c3ccccc23)N(C)C(=O)C(C)NC(=O)C(C)C1 (configuration not stated),Potency,[10],inactive
COc1cc([C@@H]2c3cc4c(cc3[C@@H](O)[C@H]3COC(=O)[C@H]23)OCO4)cc(OC)c1O,Potency,[2],0.651 µM (active)
COCC1OC(=O)c2coc3c2C1(C)C1=C(C3=O)C2CCC(=O)C2(C)CC1OC(C)=O (configuration not stated),Potency,[11],20.6 µM (active)
same,Potency,[2],6.51 µM (active)
same,Potency,[12],3.66 µM (active)
same,Potency,[13],1.3 µM (active)
CCC(=O)O[C@H]1[C@@H](N2CCCCC2)C[C@H]2[C@@H]3CC[C@H]4C[C@H](OC(C)=O)[C@@H](N5CCCCC5)C[C@]4(C)[C@H]3CC[C@@]21C,Potency,[2],inactive
same,Potency,astro,inactive
CC[C@H]1OC(=O)[C@H](C)[C@@H](O[C@H]2C[C@@](C)(OC)[C@@H](O)[C@H](C)O2)[C@H](C)[C@@H](O[C@@H]2O[C@H](C)C[C@H](N(C)C)[C@@H]2O)[C@](C)(OC)C[C@@H](C)C(=O)[C@H](C)[C@@H](O)[C@]1(C)O,Potency,[10],inactive
